The record followed here is PubChem BioAssay AID485344 (National Center for Advancing Translational Sciences (NCATS), 2010).

The term inhibition denotes the change of the read-out against control, counted positive when it falls.

Structures are written as SMILES. The campaign covered roughly 340,000 compounds. About 6,900 (2%) were called active. Rule as the data show it: active = inhibition above about 30%; inactive = below that, where a call was filed. Many of the other results were omitted from the sample, so actives are more common in it than they were.

D(2) dopamine receptor (Homo sapiens), sequence (P14416 whole entry, looked up): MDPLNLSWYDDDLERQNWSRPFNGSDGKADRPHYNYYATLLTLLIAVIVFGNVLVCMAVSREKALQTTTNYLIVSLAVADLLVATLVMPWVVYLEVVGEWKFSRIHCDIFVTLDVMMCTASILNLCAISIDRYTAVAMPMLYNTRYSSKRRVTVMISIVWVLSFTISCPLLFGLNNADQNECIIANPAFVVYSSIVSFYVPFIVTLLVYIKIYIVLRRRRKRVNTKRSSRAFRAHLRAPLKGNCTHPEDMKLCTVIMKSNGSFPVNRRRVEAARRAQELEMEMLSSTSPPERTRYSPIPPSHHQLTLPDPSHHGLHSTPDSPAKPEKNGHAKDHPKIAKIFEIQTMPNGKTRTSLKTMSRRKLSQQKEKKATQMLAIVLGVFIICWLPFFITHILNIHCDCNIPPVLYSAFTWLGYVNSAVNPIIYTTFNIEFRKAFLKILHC

The target in this experiment is D(2) dopamine receptor (Homo sapiens) (UniProt P14416). In words: HTS Assay for Allosteric Antagonists of the Human D2 Dopamine Receptor: Primary Screen for Antagonists. Also: 0% is about no effect. The settings on record: HEK293 TREx D2 cells, calcium flux, dopamine EC80; at 10 µM; hits give high values. The procedure, abridged:
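Calcium mobilization kinetics were recorded at 1 s intervals in tetracycline-induced HEK293 T-REx D2 cells, first for 180 s after compound addition and then 180 s after EC80 dopamine.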
On the technique in general: A change in cytosolic calcium serves as a functional read-out for many receptors and channels.
For `Cc1ccc(S(=O)(=O)N2CCOCC2)cc1NC(=O)COC(=O)c1cnccn1`, the inhibition is -7.64% (inactive). For the molecule `COc1ccc(-c2cc(C(=O)N(C)CC(=O)Nc3ccccc3Cl)c3ccccc3n2)cc1OC`, the inhibition is 1.05% (inactive).

Take `CCN(C(=O)COC(=O)c1c(NC(C)=O)sc(C)c1C)C1CCS(=O)(=O)C1` (centres undefined): the inhibition is 9.33% (inactive). Consider `Cc1ccc(NC(=O)C(C)OC(=O)Cc2c[nH]c3ccccc23)cc1S(=O)(=O)N1CCOCC1` (centres undefined), for which the inhibition was -4.91% (inactive).

With `O=C(Nc1ccccn1)C1CCN(S(=O)(=O)c2ccccc2)CC1`, the inhibition was 5.14% (inactive). For `Cc1ccc2nc(SCC(=O)N3CC(C)OC(C)C3)nc(=O)n2c1` (centres undefined), the inhibition is -3.68% (inactive). The result for `CC(=O)Nc1ccccc1NC(=O)c1cc(C)cc(C)c1` reads 13.8% (inactive). Next, `CCOC(=O)N1CCN(C(=O)c2ccccc2N(Cc2ccccc2)S(=O)(=O)c2ccc(OC)cc2)CC1`: -13.3% (inactive); `CCOC(=O)c1c(C)oc(C)c(C(=O)OCC)c1=O`: -5.88% (inactive).

In the case of `CC(C)(O)C#Cc1ccc(CN2CCC(CO)(CCc3ccccc3)CC2)cc1`, the inhibition is 14.6% (inactive). Next, `Cc1cc(C)cc(OCC(=O)Nc2ccc(N3CCOCC3)cc2N2CCOCC2)c1`: -19.7% (inactive). Take `CC(C)(C)C(=O)c1cnc(Nc2ccccc2)s1`: the inhibition was 32.1% (active). On to `CCCCC(=O)NNC(=S)NC(=O)C(c1ccccc1)c1ccccc1`, for which the inhibition is 40.2% (active). For `CCC(C)(C)NC(=O)/C=C/c1cc(OC)c(OC)c(S(=O)(=O)N2CCc3ccccc32)c1`, the inhibition is 40.9% (active). Consider `CC(C)c1ccc(S(=O)(=O)N2CCN(C(C)C(=O)NC3CCCC3)CC2)cc1` (centres undefined), for which the inhibition was -16.2% (inactive). For the molecule `CSc1ccc(CCNC(=O)CS(=O)(=O)Cc2nc(-c3ccccc3F)oc2C)cc1`, the inhibition is -16.4% (inactive). In the case of `CN1CCN(c2ccc(NC(=O)c3cc(Cl)c4c(c3)OCCO4)cc2)CC1`, the inhibition is -8.36% (inactive). As to `CS(=O)(=O)N(CC(=O)N1CCCC1)Cc1ccccc1`, the inhibition is 47.1% (active). As for `Cc1cc(F)ccc1S(=O)(=O)Nc1ccc(C(=O)N(C)Cc2ccco2)cc1`, the inhibition was 2.47% (inactive).

On to `Cc1sc2nc(CSCC(=O)Nc3c(Cl)cccc3Cl)[nH]c(=O)c2c1C`, for which the inhibition is 43.2% (active). `CC1CC1C(=O)OCC(=O)Nc1cccc(F)c1` (centres undefined): the inhibition was 17.3% (inactive). Consider `CC(=O)Nc1ccc(S(=O)(=O)N(CCc2ccccc2)CC(=O)N/N=C/c2ccc(C(=O)O)cc2)cc1`, for which the inhibition was 10.8% (inactive). Turning to `Cc1ccnc(NS(=O)(=O)c2ccc(NC(=O)c3ccc(S(=O)(=O)N4CCOCC4)cc3)cc2)n1`, the inhibition is -5.53% (inactive). Next, `CN1CCN(S(=O)(=O)c2ccc(N3CCN(c4ccccc4O)CC3)c([N+](=O)[O-])c2)CC1`: 6.91% (inactive); `CN(CC(=O)Nc1ccc(F)c(F)c1F)C(=O)Cn1cnc2c1c(=O)n(C)c(=O)n2C`: 2.66% (inactive); `Cc1c(C(=O)OCC(=O)N2CCCC2=O)oc2ccccc12`: 10.7% (inactive). On to `CN(C)S(=O)(=O)c1ccc(C(=O)NCC2(N3CCOCC3)CCCCC2)cc1`, for which the inhibition was 8.22% (inactive). In the case of `COc1ccc(-c2c(C#Cc3ccccc3)c3ccccc3n2C)cc1`, the inhibition was 9.11% (inactive). `CCOC(=O)C1(CC2CCCCO2)CCN(Cc2nc(-c3cccs3)oc2C)CC1` (centres undefined): the inhibition was 69.3% (active). The result for `COc1ccc2cc1Oc1ccc(cc1)C[C@H]1c3cc(c(OC)cc3CCN1C)Oc1c(O)c(OC)cc3c1[C@H](C2)N(C)CC3` reads -8.18% (inactive); that for `O=C(CN1C(=O)NC2(CCCCC2)C1=O)N1CCN(C(=O)c2cccs2)CC1`, -4.48% (inactive).

For `C=CCN(CC=C)CCOc1ccccc1[N+](=O)[O-]`, the inhibition was 6.41% (inactive). Take `O=C(Nc1nnc(CCc2ccccc2)s1)C1CCCO1` (centres undefined): the inhibition is -19.8% (inactive). On to `CCN(CC(=O)Nc1ccccc1C(=O)NC1CC1)Cc1cccs1`, for which the inhibition was 0.568% (inactive). Next, `COc1ccc(CN2CC(C(=O)NC3CCCCC3)CC2=O)cc1` (centres undefined): 9.38% (inactive); `O=C(CN1CCN(c2cccc(Cl)c2)CC1)Nc1ccc(S(=O)(=O)N2CCOCC2)cc1`: 30.5% (active). With `O=C(c1ccc(F)cc1)C1CCN(Cc2cn[nH]c2-c2ccccc2)CC1`, the inhibition was 56% (active).

With `CCc1noc(C)c1C(=O)Oc1ccc(N(C)S(=O)(=O)c2ccc(C)c(C)c2)cc1`, the inhibition was -5.58% (inactive). Consider `CCCN(CC(=O)NC(=O)NC1CCCCC1)CC(=O)Nc1cc(Cl)ccc1Cl`, for which the inhibition was -13.3% (inactive). Regarding `CC(C)(C)OC(=O)Nc1ccc([C@@H](NC(=O)OC(C)(C)C)C(=O)OC(C)(C)C)cc1`, the inhibition was 5.44% (inactive).

Take `Cc1nc2ccccc2c(=O)n1NC(=O)c1ccccc1`: the inhibition is -7.6% (inactive). `CCCCN(C(=O)C(CCSC)N1C(=O)c2ccccc2C1=O)c1c(N)n(CCC)c(=O)[nH]c1=O` (centres undefined): the inhibition was -4.67% (inactive). In the case of `CCOc1ccc(-c2nc(N)ncc2-c2ccccc2OC)c(O)c1`, the inhibition was 34.9% (active). For the molecule `Cc1nnc(SCC(=O)N/N=C/c2cn(-c3ccccc3)nc2-c2ccc(F)cc2)n1-c1ccccc1`, the inhibition was -8.35% (inactive). The result for `CCc1ccc(OCC(O)CN2CCN(CCO)CC2)cc1` (centres undefined) reads -7.21% (inactive); that for `O=C(CCNS(=O)(=O)c1ccccc1)NCCCc1ccccc1`, 21% (inactive); that for `O=C(Cn1c(N2CCN(C/C=C/c3ccccc3)CC2)nc2ccccc21)c1ccccc1`, 47.6% (active). Next, `Cn1c(C(=O)NCCc2ccsc2)cc2c(=O)n(C)c3ccccc3c21`: -0.277% (inactive); `CC(=O)Nc1ccc(/C=N/NC(=O)c2cccs2)cc1`: -20.3% (inactive); `CCCCSc1nc2ccccc2[nH]1`: 22.4% (inactive). For `O=C(O)Cc1sc(-c2ccc(C(=O)O)cc2)nc1-c1ccccc1`, the inhibition was 32.7% (active). Next, `COc1ccc(C(=O)NCc2ccc(C)cc2)cc1S(=O)(=O)N1CCCC1`: -8.88% (inactive); `O=C(c1ccc(Cl)cc1)c1ccc(OCC(O)CN2CCCCC2)cc1` (centres undefined): 11.7% (inactive); `Cc1c(Cl)cccc1NC(=S)NCc1ccc2c(c1)OCO2`: -3.97% (inactive).

As for `Cc1ccc(CN2CCN(/N=C/c3ccco3)CC2)c(C)c1`, the inhibition was -9.84% (inactive). As for `Cc1cc(C(=O)OCC(=O)Nc2ccccc2Cl)c(C)o1`, the inhibition was 3.84% (inactive).

Consider `O=C(CN1CCc2ccccc2C1)Nc1cccc(S(=O)(=O)N2CCOCC2)c1`, for which the inhibition was -6.15% (inactive).

Consider `CCOCCCNCc1cc(Br)ccc1OCC`, for which the inhibition was 6.96% (inactive). On to `O=C1c2oc3ccc(Br)cc3c(=O)c2C(c2cccc(F)c2)N1CCO` (centres undefined), for which the inhibition is 24.1% (inactive).
